As a reminder, the inhibition is the relative decrease from the control value, in per cent.

Structures are written as SMILES.

These results are taken from ChEMBL document CHEMBL1961873, “Compounds: GSK PKIS; Assays: Nanosyn kinase panel” (2012).

Assay [1] concerns the target T1, Serine/threonine-protein kinase D2 (Homo sapiens) (UniProt Q9BZL6).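 Further: mean value of PRKD2 inhibition, from the GSK PKIS screening panel.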
T1 sequence (whole entry): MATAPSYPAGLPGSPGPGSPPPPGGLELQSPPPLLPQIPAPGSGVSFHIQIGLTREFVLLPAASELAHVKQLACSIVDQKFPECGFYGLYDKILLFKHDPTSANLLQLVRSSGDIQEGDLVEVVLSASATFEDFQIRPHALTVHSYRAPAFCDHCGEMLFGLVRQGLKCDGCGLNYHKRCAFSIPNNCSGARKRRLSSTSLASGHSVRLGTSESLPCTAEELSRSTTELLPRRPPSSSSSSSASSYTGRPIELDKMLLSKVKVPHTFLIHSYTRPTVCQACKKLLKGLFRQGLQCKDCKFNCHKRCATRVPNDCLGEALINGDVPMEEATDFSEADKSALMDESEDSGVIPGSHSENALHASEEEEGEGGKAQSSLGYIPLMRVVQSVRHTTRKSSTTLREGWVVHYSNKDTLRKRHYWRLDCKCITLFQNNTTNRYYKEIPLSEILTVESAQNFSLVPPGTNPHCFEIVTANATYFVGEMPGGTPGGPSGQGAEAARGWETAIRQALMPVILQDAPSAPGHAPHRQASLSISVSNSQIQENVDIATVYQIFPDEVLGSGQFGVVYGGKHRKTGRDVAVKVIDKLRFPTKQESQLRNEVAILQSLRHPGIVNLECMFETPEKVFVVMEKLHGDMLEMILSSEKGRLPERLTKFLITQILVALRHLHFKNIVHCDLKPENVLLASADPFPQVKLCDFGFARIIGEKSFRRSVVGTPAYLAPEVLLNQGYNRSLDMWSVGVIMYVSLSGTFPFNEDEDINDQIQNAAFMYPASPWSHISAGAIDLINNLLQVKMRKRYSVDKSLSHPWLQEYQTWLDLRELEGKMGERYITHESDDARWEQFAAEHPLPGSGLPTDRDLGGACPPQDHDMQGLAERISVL
The conditions noted are these: at 1 µM.

In assay [2] the target is T2, Serine/threonine-protein kinase D3 (Homo sapiens) (UniProt O94806).
T2 sequence (whole entry): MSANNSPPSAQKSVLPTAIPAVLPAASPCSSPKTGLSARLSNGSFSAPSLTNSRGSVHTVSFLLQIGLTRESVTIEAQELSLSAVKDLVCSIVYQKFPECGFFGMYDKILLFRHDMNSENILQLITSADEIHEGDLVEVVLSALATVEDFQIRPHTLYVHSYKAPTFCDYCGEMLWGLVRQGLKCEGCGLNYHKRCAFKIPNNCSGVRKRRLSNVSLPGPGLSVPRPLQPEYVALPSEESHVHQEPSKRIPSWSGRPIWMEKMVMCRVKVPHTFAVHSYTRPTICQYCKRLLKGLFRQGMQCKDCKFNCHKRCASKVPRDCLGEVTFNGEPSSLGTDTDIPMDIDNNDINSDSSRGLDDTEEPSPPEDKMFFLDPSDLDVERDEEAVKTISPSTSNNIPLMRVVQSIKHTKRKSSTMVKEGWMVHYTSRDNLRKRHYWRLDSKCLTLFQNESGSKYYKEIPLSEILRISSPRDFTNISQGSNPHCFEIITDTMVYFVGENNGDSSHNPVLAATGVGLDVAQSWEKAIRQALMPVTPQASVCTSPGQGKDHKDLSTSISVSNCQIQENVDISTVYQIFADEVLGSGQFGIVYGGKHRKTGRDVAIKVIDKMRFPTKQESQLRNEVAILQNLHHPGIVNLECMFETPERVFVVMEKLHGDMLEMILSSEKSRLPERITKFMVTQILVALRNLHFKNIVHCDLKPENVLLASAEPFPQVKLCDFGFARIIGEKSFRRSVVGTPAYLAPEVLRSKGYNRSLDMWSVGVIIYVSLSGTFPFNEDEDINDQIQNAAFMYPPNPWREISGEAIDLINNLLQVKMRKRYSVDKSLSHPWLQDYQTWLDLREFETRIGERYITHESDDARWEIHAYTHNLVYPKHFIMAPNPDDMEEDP
The settings on record: at 0.1 µM.

For assay [3], the target named is T2, Serine/threonine-protein kinase D3 (Homo sapiens). The settings on record: at 1 µM.
The target of assay [4] is T3, cGMP-dependent protein kinase 1 (Homo sapiens) (UniProt Q13976).
T3 sequence (whole entry): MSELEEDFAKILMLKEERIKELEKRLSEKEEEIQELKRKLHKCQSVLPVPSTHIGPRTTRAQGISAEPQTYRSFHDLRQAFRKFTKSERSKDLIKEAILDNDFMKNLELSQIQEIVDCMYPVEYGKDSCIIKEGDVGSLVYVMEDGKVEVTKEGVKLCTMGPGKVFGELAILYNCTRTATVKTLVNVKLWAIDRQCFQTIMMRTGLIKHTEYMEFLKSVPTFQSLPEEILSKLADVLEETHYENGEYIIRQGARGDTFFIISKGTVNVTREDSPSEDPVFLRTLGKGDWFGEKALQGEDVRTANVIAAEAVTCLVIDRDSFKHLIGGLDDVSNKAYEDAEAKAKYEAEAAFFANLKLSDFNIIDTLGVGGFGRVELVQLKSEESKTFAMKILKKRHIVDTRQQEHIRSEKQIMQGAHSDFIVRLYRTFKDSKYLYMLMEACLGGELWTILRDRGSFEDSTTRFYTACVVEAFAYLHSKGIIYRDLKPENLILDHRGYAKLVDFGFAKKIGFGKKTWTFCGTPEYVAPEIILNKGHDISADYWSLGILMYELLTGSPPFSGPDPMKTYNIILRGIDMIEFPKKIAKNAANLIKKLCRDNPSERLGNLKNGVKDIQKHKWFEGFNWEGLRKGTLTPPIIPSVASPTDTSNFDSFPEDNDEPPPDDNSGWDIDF
The conditions noted are these: at 0.1 µM.

For assay [5], the target named is T3, cGMP-dependent protein kinase 1 (Homo sapiens). The conditions noted are these: at 1 µM.
The target of assay [6] is T4, cGMP-dependent protein kinase 2 (Homo sapiens) (UniProt Q13237).
T4 sequence (whole entry): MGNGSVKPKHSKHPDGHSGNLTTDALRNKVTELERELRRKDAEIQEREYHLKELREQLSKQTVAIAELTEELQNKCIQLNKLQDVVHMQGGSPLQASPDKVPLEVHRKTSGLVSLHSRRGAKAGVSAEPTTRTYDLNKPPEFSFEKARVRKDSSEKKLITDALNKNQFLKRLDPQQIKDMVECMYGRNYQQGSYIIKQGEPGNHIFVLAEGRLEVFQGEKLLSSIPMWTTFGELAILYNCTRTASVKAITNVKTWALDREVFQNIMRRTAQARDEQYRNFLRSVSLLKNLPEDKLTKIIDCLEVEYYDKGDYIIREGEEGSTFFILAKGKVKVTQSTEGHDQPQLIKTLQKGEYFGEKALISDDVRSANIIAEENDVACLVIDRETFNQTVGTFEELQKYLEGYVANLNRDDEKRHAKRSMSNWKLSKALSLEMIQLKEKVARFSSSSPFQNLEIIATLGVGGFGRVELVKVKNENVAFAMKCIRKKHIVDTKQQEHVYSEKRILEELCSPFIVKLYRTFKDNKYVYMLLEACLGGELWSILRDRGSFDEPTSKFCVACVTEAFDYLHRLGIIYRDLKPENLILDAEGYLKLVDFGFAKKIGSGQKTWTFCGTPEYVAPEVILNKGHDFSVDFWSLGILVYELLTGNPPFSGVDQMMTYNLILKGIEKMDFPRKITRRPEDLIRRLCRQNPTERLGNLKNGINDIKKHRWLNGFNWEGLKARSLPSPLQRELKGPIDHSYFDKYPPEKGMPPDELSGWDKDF
The conditions noted are these: at 0.1 µM.

Assay [7] has as its target T4, cGMP-dependent protein kinase 2 (Homo sapiens). The settings on record: at 1 µM.
Assay [8] has as its target T5, cAMP-dependent protein kinase catalytic subunit PRKX (Homo sapiens) (UniProt P51817).
T5 sequence (whole entry): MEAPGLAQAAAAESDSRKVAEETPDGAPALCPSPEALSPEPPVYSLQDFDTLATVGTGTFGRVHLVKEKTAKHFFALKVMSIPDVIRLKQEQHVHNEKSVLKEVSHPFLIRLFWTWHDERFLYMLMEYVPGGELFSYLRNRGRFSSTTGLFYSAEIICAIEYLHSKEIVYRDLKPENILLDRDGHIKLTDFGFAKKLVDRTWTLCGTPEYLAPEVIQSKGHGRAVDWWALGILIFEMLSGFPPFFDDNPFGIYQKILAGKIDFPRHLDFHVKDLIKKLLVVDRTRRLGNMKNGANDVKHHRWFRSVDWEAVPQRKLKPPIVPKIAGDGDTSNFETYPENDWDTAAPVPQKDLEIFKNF
The conditions noted are these: at 0.1 µM.

Assay [9] addresses T5, cAMP-dependent protein kinase catalytic subunit PRKX (Homo sapiens). The settings on record: at 1 µM.
The target in assay [10] is Rho-associated protein kinase 1 (Homo sapiens) (UniProt Q13464). The settings on record: at 0.1 µM.
Assay [11] has the same target. The conditions noted are these: at 1 µM.
The target in assay [12] is Rho-associated protein kinase 2 (Homo sapiens) (UniProt O75116). The settings on record: at 0.1 µM.
For assay [13] the target is unchanged. The settings on record: at 1 µM.
The target in assay [14] is Ribosomal protein S6 kinase alpha-1 (Homo sapiens) (UniProt Q15418). The conditions noted are these: at 0.1 µM.
Assay [15] has the same target. The settings on record: at 1 µM.
Assay [16] has as its target Ribosomal protein S6 kinase alpha-3 (Homo sapiens) (UniProt P51812). The settings on record: at 0.1 µM.
Assay [17] has the same target. The conditions noted are these: at 1 µM.
Assay [18] concerns the target Ribosomal protein S6 kinase alpha-2 (Homo sapiens) (UniProt Q15349). The conditions noted are these: at 0.1 µM.
Assay [19] has the same target. The conditions noted are these: at 1 µM.
Assay [20] deals with Ribosomal protein S6 kinase alpha-6 (Homo sapiens) (UniProt Q9UK32). The conditions noted are these: at 0.1 µM.
Ribosomal protein S6 kinase alpha-6 (Homo sapiens), sequence (Q9UK32 whole entry): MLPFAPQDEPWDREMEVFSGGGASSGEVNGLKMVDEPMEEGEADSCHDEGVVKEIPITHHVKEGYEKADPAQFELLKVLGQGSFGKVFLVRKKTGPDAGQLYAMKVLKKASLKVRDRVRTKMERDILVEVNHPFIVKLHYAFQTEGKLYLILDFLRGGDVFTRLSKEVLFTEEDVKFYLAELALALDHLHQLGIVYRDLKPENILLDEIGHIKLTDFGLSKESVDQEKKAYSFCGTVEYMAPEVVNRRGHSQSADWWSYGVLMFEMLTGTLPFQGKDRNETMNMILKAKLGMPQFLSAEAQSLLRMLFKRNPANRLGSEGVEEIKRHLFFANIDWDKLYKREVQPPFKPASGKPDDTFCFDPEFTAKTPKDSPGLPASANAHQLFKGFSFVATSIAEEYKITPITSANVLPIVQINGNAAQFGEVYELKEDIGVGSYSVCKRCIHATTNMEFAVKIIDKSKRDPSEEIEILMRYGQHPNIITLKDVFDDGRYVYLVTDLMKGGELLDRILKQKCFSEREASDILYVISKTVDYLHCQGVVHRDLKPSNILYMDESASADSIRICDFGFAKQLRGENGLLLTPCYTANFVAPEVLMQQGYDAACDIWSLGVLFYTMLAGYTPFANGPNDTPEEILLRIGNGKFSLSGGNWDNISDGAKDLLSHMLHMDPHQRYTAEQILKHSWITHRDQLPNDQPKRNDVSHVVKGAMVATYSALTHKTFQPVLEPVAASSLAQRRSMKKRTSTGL

Rho-associated protein kinase 1 (Homo sapiens), sequence (Q13464 2-1354 limits assumed): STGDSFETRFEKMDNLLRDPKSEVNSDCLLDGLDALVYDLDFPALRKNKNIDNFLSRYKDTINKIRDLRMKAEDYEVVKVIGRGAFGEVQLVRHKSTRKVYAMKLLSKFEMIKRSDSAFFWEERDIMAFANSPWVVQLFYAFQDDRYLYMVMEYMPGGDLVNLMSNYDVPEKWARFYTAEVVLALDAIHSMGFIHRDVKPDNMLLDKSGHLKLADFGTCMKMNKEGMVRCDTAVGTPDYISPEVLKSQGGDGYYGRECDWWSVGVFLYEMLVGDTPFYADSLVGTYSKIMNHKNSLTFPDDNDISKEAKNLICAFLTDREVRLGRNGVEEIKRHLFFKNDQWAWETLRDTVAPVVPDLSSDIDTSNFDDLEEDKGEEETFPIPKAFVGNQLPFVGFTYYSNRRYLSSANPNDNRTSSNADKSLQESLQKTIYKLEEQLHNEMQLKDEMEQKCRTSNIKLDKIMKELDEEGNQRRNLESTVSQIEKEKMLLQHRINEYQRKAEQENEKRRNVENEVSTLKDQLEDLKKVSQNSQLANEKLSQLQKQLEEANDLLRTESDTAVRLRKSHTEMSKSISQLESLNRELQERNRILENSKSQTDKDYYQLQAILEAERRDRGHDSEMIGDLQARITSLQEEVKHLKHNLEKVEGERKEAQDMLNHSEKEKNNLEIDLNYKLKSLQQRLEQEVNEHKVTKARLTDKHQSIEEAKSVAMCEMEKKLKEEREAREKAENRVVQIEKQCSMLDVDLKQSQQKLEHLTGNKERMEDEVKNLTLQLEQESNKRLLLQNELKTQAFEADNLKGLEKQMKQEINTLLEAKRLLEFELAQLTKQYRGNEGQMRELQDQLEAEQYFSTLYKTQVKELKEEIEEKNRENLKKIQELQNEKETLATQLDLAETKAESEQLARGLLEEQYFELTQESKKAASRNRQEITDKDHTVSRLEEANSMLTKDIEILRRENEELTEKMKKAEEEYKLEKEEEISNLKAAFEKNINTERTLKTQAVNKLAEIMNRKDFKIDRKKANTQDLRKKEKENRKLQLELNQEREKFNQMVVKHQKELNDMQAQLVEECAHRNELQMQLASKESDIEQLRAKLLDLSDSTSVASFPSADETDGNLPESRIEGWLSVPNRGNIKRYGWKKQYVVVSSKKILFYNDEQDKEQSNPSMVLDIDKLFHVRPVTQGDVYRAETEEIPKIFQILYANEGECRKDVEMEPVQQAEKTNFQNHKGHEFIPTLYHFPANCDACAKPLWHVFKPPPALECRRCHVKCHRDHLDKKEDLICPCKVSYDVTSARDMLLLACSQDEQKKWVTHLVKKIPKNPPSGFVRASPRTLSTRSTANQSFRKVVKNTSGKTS
Rho-associated protein kinase 2 (Homo sapiens), sequence (O75116 whole entry, looked up): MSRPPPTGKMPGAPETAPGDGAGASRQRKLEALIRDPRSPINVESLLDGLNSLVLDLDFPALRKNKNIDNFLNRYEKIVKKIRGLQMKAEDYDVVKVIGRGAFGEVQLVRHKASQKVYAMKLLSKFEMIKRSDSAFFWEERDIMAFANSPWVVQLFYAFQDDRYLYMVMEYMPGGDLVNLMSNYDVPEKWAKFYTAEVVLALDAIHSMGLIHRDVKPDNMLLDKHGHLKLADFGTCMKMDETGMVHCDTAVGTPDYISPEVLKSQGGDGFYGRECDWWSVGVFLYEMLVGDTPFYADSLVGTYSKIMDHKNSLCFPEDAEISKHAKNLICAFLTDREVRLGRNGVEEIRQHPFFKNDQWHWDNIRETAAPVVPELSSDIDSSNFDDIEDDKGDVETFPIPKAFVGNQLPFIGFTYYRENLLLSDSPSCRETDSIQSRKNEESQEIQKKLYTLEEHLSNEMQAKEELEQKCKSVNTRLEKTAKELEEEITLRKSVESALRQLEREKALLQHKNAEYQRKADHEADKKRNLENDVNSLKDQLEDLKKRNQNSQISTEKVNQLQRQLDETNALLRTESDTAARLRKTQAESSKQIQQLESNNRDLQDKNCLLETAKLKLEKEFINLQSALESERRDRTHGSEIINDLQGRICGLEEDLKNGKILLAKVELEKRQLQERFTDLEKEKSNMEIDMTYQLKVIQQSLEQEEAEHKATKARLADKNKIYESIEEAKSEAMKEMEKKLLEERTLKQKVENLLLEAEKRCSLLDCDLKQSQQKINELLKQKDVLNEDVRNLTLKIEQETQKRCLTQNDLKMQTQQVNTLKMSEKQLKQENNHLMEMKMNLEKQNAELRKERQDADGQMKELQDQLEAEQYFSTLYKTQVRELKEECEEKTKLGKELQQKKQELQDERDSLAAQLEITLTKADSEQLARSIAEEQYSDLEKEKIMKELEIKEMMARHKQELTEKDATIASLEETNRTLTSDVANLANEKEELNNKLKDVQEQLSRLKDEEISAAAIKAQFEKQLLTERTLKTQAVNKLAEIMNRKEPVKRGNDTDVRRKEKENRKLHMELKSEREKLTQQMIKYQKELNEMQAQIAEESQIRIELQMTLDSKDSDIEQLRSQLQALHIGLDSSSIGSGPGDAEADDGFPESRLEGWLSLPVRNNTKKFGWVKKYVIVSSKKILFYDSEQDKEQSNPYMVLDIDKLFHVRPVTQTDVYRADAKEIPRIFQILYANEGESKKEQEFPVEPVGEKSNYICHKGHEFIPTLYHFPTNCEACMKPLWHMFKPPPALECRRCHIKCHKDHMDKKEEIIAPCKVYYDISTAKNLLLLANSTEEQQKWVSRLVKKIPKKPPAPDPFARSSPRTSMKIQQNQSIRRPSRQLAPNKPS
Ribosomal protein S6 kinase alpha-1 (Homo sapiens), sequence (Q15418 whole entry): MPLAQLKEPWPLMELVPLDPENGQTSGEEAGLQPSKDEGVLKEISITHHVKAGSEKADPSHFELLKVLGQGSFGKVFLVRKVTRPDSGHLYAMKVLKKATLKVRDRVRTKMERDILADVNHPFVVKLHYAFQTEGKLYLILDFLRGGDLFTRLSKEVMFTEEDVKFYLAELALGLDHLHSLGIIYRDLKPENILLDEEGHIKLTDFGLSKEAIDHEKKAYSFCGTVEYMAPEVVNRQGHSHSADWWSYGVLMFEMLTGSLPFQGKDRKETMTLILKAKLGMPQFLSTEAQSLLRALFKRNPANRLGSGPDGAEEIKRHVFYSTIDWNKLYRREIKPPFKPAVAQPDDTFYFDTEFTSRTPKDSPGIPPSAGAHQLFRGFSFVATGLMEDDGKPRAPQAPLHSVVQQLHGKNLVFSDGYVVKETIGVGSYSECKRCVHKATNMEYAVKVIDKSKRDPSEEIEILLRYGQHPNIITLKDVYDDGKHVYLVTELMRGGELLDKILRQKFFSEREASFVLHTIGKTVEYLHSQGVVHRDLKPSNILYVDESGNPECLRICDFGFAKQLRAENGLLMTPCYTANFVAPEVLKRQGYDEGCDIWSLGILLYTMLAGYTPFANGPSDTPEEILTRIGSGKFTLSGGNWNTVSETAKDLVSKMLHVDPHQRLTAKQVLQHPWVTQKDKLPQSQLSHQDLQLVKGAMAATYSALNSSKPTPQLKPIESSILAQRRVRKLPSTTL
Ribosomal protein S6 kinase alpha-2 (Homo sapiens), sequence (Q15349 whole entry): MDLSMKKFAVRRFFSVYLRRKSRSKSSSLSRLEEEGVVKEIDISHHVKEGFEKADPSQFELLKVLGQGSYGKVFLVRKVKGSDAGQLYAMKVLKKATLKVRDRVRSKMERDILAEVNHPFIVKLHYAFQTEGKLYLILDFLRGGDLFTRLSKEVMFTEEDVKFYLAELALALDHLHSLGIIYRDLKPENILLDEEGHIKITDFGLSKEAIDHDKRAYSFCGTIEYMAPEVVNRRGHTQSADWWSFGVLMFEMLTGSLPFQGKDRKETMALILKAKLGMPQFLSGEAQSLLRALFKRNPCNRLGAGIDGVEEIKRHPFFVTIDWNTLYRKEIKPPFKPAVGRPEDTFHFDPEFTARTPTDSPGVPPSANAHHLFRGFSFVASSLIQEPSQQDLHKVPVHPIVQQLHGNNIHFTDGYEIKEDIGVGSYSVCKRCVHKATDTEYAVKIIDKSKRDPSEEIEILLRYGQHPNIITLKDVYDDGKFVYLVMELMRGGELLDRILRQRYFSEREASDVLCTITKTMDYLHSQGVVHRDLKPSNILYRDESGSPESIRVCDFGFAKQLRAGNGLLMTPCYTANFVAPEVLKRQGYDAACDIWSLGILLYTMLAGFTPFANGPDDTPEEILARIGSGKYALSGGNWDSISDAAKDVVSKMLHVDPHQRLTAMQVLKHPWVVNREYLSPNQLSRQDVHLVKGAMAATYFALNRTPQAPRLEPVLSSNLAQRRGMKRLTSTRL

For the compound `CCS(=O)(=O)c1ccc(OC)c(Nc2nccc(N(C)c3ccc4c(C)n[nH]c4c3)n2)c1`, the inhibition in assay [1] turned out to be 3.25%; in assay [2], 4.79%; in [3] it was 4.86%; in assay [4], 4.43%; in assay [5], 2.44%; in [6], 2.68%. In addition, the inhibition in assay [7] is 3.13%; in assay [8] it was 2.11%; in assay [9], 2.47%; in assay [10], 1.77%; in assay [11], 2.51%; in [12] it was 2.12%. The inhibition in assay [13] is 4.04%; in assay [14], -0.57%; in assay [15], 3.78%; in assay [16] it was -0.28%; in assay [17], 0.94%; in assay [18] it was -0.47%. In addition, the inhibition is 1.56% in assay [19] and -1.99% in assay [20].

For the compound `Oc1cccc(-c2nc(-c3ccccc3)[nH]c2-c2ccncc2)c1`, the inhibition in assay [1] stood at 7.13%; in [2], 2.71%; in [3] it was 4.25%; in assay [4] it was 2.56%; in assay [5], 5.69%; in assay [6], 1.58%. The inhibition in [7] was determined as 6.36%; in [8], 2.36%; in assay [9], 2.93%; in assay [10], 0.52%; in assay [11] it was 1.51%; in assay [12], 3.56%. For the same compound, the inhibition came out at 6.34% in [13]; 2.58% in assay [14]; 3.62% in [15]; 1.36% in [16]; 2.76% in assay [17]; 1.27% in [18]. Further, the figures for the inhibition in assay [19] and in assay [20] were 3.22% and 2.27%, respectively.

On to `CC(C)c1ccc(Nc2nccc(-c3cnn4ncccc34)n2)cc1`, for which the inhibition in assay [1] amounted to 15.6%; in assay [2] it was 2.22%; in assay [3] it was 15.6%; in [4], 0.59%; in [5] it was 4.3%; in [6], 1.01%. Also, the inhibition in assay [7] amounted to 3.05%; in [8], 0.91%; in [9], 1.43%; in assay [10] it was 0.36%; in assay [11], 10.9%; in assay [12], 5.29%. In addition, the inhibition is 24.7% in [13]; 0.96% in assay [14]; 3.69% in assay [15]; -0.01% in assay [16]; 2.08% in [17]; 0.12% in assay [18]. In addition, the inhibition is 2.76% in assay [19] and -0.42% in assay [20].
